# From the supplement of paper PMC8975748
# Counter-ions that a name gives are not always drawn.
# Tested on: Saccharomyces cerevisiae BY4741 SeMeCo community
# Assay: z-score of subpopulation abundance vs DMSO median, subpopulation auxotrophic for HLM; higher = larger share of this subpopulation than in DMSO controls
# Conditions: 10 µM; 24 h; SM minimal medium; subpopulation (auxotrophy): HLM
# Summary of the method: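 A Saccharomyces cerevisiae BY4741 community carried four plasmids, each restoring one auxotrophy and encoding a distinct fluorescent protein. It was pre-grown overnight to OD600 1.0, diluted to 0.3, and 70 µl was added to 384-well plates acoustically predosed with library drugs (10 µM final), then grown 24 h in minimal SM medium. Cells were paraformaldehyde-fixed and imaged by automated confocal microscopy, with single-auxotroph fluorescent strains setting thresholds and autofluorescence correction. Each subpopulation's abundance was scored as a z-score against the vehicle-well median.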
row,Compound,z-score of subpopulation abundance
1,Nc1ccc(S(=O)(=O)c2ccc(N)cc2)cc1 [Dapson],-0.14
2,Cn1nnnc1SCC1=C(C(=O)O)N2C(=O)[C@@H](NC(=O)[C@H](OC=O)c3ccccc3)[C@H]2SC1 [Cefamandole nafate],-0.57
3,CCC(=O)O[C@@H]1CC(=O)O[C@H](C)C/C=C/C=C/[C@H](O)[C@H](C)C[C@H](CC=O)[C@H](O[C@@H]2O[C@H](C)[C@@H](O[C@H]3C[C@@](C)(O)[C@@H](OC(=O)CC)[C@H](C)O3)[C@H](N(C)C)[C@H]2O)[C@H]1OC [Midecamycin],0.18
4,CCOc1ccc2nc3cc(N)ccc3c(N)c2c1 [Ethacridine lactate monohydrate],5.56
5,CN1CCN(CC(=O)N2c3ccccc3C(=O)Nc3cccnc32)CC1 [Pirenzepine dihydrochloride],-0.87
6,CC1(C)S[C@@H]2[C@H](NC(=O)Cc3ccccc3)C(=O)N2[C@H]1C(=O)O [Benzathine penicilline],0.37
